GPR32 ag: qHTS for Agonists of Human Resolvin D1 Receptor DRV1; Probable G-protein coupled receptor 32 (Homo sapiens), O75388; CHO-K1 GPR32 beta-arrestin PathHunter luminescence, 90 min; zero percent set by DMSO-only wells; activation, % at 76.9 µM; 48,000 tested, 2.5% active; AID 1346428, 2018;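 active = activation of at least 60% and not above a set upper limit, about 1 call in 100 departs from these limits; inconclusive = activation of 40% to 60%, or above that upper limit; inactive = activation under 40%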; note: 0% is about no effect
Target sequence (O75388 whole entry, looked up): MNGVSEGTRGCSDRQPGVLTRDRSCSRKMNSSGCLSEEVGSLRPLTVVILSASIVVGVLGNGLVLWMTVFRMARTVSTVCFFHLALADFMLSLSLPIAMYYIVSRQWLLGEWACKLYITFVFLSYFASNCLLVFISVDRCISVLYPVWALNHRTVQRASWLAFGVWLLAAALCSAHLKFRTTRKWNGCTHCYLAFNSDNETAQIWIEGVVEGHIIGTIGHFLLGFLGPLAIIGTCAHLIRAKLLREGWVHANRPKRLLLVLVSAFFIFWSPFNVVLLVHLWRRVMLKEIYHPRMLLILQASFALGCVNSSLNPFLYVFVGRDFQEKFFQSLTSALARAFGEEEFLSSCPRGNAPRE
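Luminescent readout of beta-Gal complementation quantifies ligand-induced beta-arrestin association with GPR32 in CHO-K1 cells; 90 min compound incubation at 37 °C, detection 1 h at room temperature.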
HTT prom inh: Primary qHTS for Identification of Small Molecule Inhibitors of Huntingtin Promoter Activity | 48,000 tested, 0.93% active | Potency, µM (series often up to 57.5 µM), inactives show at the top dose activity change, negative = inhibition, actives largely listed as inhibitors | HEK293 HTT promoter firefly luciferase reporter, 24 h; note: potency is the fitted concentration of half-maximal effect; nearly all actives have a fitted effect of over 50% in size
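Quantitative HTS used concentration series of up to 57.5 uM final on HEK293 luciferase reporter cells, 24 h at 37 degrees C. Readout was Dual-Glo firefly luminescence.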
HTT-AS promoter: Primary qHTS for Identification of Small Molecule Activators of Huntingtin-Antisense Promoter Activity. HEK293 HTT-AS promoter firefly luciferase reporter, 24 h; response scale: percent change from vehicle, -100% = no light. Potency, µM (top dose mostly 57.5 µM), for inactives: at the highest dose activity change, positive = activation, actives largely listed as activators. 48,000 tested, 0.24% active. AID 1508624, 2021; note: potency is the fitted concentration of half-maximal effect; nearly all actives have a fitted effect of over 55% in size
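Luminescence was read after Dual-Glo reagent and a 10 min room-temperature incubation. Values were normalized to vehicle (0% activity) and zero RLU (-100% activity). Reporter HEK293 cells had been exposed to compounds (up to 57.5 uM final) for 24 h.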
* = called active by the depositor; ? = inconclusive; · = not tested or not shown; ! = a repeat was not active; [ ] = dose if it differs, or a comment. Most compounds without a hit are left out; they make up all but 3.7% or so of the library. Unless noted, calls come from the whole dose curve; as a rule, active = well fitted curve in the direction sought with a large enough effect; inconclusive = small, poorly fitted or top-dose-only effect, or another doubt; inactive = no such curve, though single readings can be large; an effect the other way counts as inactive or inconclusive.

SMILES	GPR32 ag	HTT prom inh	HTT-AS promoter
COc1ccc(C)cc1NC(=O)Cn1c(=O)oc2cc(S(=O)(=O)N3CCCCC3)ccc21	84*	?	-36%
COc1cccc(-c2nc(CS(=O)(=O)CC(=O)N3CCN(c4ccccc4)CC3)c(C)o2)c1	-13	?	-26%
CCC1Oc2ccccc2N(CC(=O)NCc2ccc(C)cc2)C1=O (stereo unspecified)	-16	24%	?
COc1cccc(OCc2cc(=O)n3c(-c4ccccc4)csc3n2)c1	121*	11%	?
Cc1c(OCC(F)(F)F)ccnc1CS(=O)c1nc2ccccc2[nH]1 (stereo unspecified)	60*!	15%	?
Cc1ccn2c(Nc3ccc4c(c3)OCCO4)c(-c3ccc(Cl)s3)nc2c1	-28	22%	?
Cn1c(CNc2ccc(C(=N)N)cc2)nc2cc(C(=O)N(CCC(=O)O)c3ccccn3)ccc21	·	-2%[25.2 µM]	-6%[25.1 µM]
NS(=O)(=O)c1ccc(Nc2nc(OCC3CCCCC3)c3[nH]cnc3n2)cc1	·	-16%	2%
CCN(CC)c1ccc(NS(=O)(=O)c2ccc(-c3coc(C)n3)cc2)c(C)c1	68*	?	-31%
CCC=CC[C@H]1C(=O)CC[C@@H]1CC(=O)OC	·	9%	-4%
Cc1ccc(CN(C(=O)c2ccc(F)cc2)c2ccccn2)o1	-38	8%	-13%
Cc1cc(F)ccc1NC(=O)c1csc2c1CCC(C)C2 (stereo unspecified)	-6	53%	3.2µM*
COc1ccc(CNC(=O)Cc2c(C)c3c(cc(C)c4c(C)coc43)oc2=O)cc1	-7	4%	-2%
COc1ccc(C(=O)N(Cc2sccc2C)C2CCS(=O)(=O)C2)cc1Cl (stereo unspecified)	-19	-14%	-11%
COc1ccc(-c2nc(-c3ccccc3)c(-c3ccc(F)cc3)[nH]2)c(OC)c1C	-7	?	-23%
COc1ccccc1Nc1nn2c(=O)c3ccc(C(=O)NCCc4ccccc4)cc3nc2s1	11	7.1µM*	-73%
CC(C)(Cc1ccc2ccccc2c1)NC[C@@H](O)COc1cccc(Cl)c1C#N	·	8%	4%
CCn1ccc2c(OCC(=O)Nc3ccccc3C)cccc2c1=O	45	-35%	-21%
O=C(CCCCCCC(=O)Nc1cccnc1)NO	·	182%	-87%
C#CC1(O)CC[C@H]2[C@@H]3CCC4=CCCC[C@@H]4[C@H]3CC[C@@]21C (stereo partly specified)	105*	-5%	-9%
Cc1cccc(-n2ncc3c(Nc4ccc(Oc5ccc(Cl)cc5)cc4)ncnc32)c1	48	-11%	-2%
Cc1ccc(-n2ncc3c(N4CCCCCC4)ncnc32)cc1Cl	14	0.35µM*	-80%
C[C@]12CC[C@@H]3c4ccc(O)cc4C[C@@H](CCCCCCCCCS(=O)CCCC(F)(F)C(F)(F)F)[C@H]3[C@H]1CC[C@H]2O (stereo partly specified)	·	-21%	-6%
C[C@]12C=CC(=O)N[C@@H]1CC[C@H]1[C@H]3CC[C@@H](C(=O)Nc4cc(C(F)(F)F)ccc4C(F)(F)F)[C@@]3(C)CC[C@@H]12	·	-7%	-3%
CC(=O)c1cc(-c2ccccc2)n(CC(=O)NCc2ccccc2C)c1C	80*	·	·
SMILES	GPR32 ag	HTT prom inh	HTT-AS promoter
CCCc1nnc(NC(=O)c2cc(=O)c3ccccc3o2)s1	2	47%	4µM*
CC(C)(C)CC(C)(C)c1ccc(OCC(=O)Nc2ccc(S(=O)(=O)Nc3ncccn3)cc2)cc1	-3	-16%	11%
COc1cccc(CNC(=O)c2cc3c(=O)n(Cc4cccnc4)ccc3nc2C)c1	2	-30%	-16%
COc1ccc(-c2nc(CCNC(=O)c3c(F)cccc3Cl)cs2)cc1	14	?	-17%
CC1CCc2c(sc(NC(=O)c3ccc(Cl)cc3Cl)c2C#N)C1 (stereo unspecified)	106*	-3%	1%
O=S(=O)(Nc1cccc(F)c1)c1ccc2[nH]c3c(c2c1)CCCCC3	62*	?	12%[11.5 µM]
Cc1nn(Cc2ccccc2)c(C)c1NC(=O)c1cc(C(C)C)on1	39	?	-4%[11.5 µM]
O=S(=O)(O)CCSSCCS(=O)(=O)O	·	?	-26%
CCOc1cc(CNCCSc2nnnn2C)cc(Cl)c1OCc1ccc(Cl)cc1	26	?	-54%
CCc1ccc(S(=O)(=O)Nc2ccc3oc(C)c(C(=O)OCCOC)c3c2)cc1	64*	·	·
Cc1cc(C2CCCCC2)n(O)c(=O)c1	77*	?	-24%
Cc1cccc(N2CCN(C(=O)CCNS(=O)(=O)c3ccc4c(c3)CCN4C(=O)C3CC3)CC2C)c1 (stereo unspecified)	?	?	-37%
Cc1nn(CC(=O)NCc2ccc(N(C)C)cc2)c(=O)c2nn(-c3ccccc3)c(C)c12	-4	-9%	5%
C=CC(=O)Nc1cccc(Nc2nc(NC3CCC(N(C)C)CC3)nc3c2ncn3C(C)C)c1 (stereo unspecified)	·	-38%	-42%
c1ccc(-c2nnc(CN3CCN(c4ccccn4)CC3)o2)cc1	17	4%	0%
O=C(CSc1nc2cc3ccccc3cc2[nH]1)Nc1ccc(F)cc1	65*	-24%	-8%
COc1cccc(CNC(=O)c2ccc3c(c2)nc2n3CCOC2)c1OC	-5	0%	-10%
CC1=C(C(=O)Nc2ccc(Cl)cc2)C(c2ccc(C(F)(F)F)cc2)n2nnnc2N1 (stereo unspecified)	65*	-18%	-31%
Cc1cccc(NC(=O)CCNS(=O)(=O)c2ccc3c(c2)CCN3C(=O)C2CC2)c1	5	-4%	-3%
CCOC(=O)c1cccc(NC(=O)CN2C(=O)c3ccccc3Sc3ncccc32)c1	72*	-2%	-9%
CC(=O)N[C@@H](CO)C(=O)N[C@@H](CC(=O)O)C(=O)N[C@@H](CCCCN)C(=O)N1CCC[C@H]1C(=O)O	8	6%	-5%
COc1cc2nccc(Oc3ccc(NC(=O)Nc4cc(C)on4)c(Cl)c3)c2cc1OC	·	?	-44%
CN1CCN(C2=Nc3ccccc3Oc3ccc(Cl)cc32)CC1	-29	-6%	-18%
Cc1cc2c(cc3c(SCc4ccccc4Cl)nnc(C)n32)o1	-19	77%	?
COc1cccc(-c2nn3c(=O)cc(CN4CCN(C(=O)/C=C/c5ccccc5)CC4)nc3s2)c1	46	-6%	-8%

Screens deposited in PubChem by National Center for Advancing Translational Sciences (NCATS).
